Screening results as filed in PubChem.
A selection: hits, their analogues and other compounds. The true share with any hit is near 2.5%.
CRFR2-BP ag – CRF-BP/CRF-R2 complex agonism. actives 0.46% (n = 350,000). HEK293 CRF-R2/CRF-BP, calcium dye fluorescence (FLIPR); percent of saturating CRF peptide response. activation, % at 13.2 µM;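 active means activation of at least 50%, plus an integration ratio under a set limit after plate pattern correction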;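 further: plate controls were neutral control wells without compound for no effect and CRF at EC100 for full effect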
SKN-1 inh – blocks SKN-1 activity in C. elegans. C. elegans VP596 Pgst-4::GFP/RFP ratio, acrylamide-induced, 24 h. inhibition, % at 21.8 µM. actives 0.49% (n = 360,000). AID 624304;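 active means interference check ratio from 0.5 to 1.5 plus GFP to RFP signal ratio inhibition reaching or exceeding a fixed threshold, cut at about 30% in these data, passing the limit was not always enough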
iPSC survival up – increases survival of single human iPS cells; hiPSC single-cell survival, ATPlite luminescence; 100% = ROCK inhibitor wells, 0% = DMSO; survival enhancement, % at 20 µM; actives 0.044% (n = 360,000); AID 602274; in the data active means survival enhancement above about 18%;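 further: cells exposed to compounds for 16 hours before the ATP read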
Cardio protect – protects H9c2 cardiomyocytes from peroxide injury; H2O2 injury protection, ATPLite, 2 h; AID 588492; protection from H2O2 cell death, % at 20 µM; actives 0.63% (n = 360,000);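 active means compounds giving at least 50% protection of heart cells from peroxide-induced death in the single-dose screen, raw or plate-pattern-corrected value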;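 further: 0% = DMSO wells with peroxide and 100% = DMSO wells without peroxide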
CRFBP-R2 block – antagonists of CRF-binding protein/CRF-R2 receptor complex; actives 0.59% (n = 350,000); inhibition, % at 11.8 µM; HEK293 CRF-R2/CRF-BP, CRF-induced calcium fluorescence; AID 588475;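 active means inhibition of the ligand-induced calcium signal above about 50% at the single tested concentration, limit read from the data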
H9c2 TAG inh – reduces triacylglycerol accumulation in H9c2 cells | Nile Red lipid (TAG) fluorescence; cells loaded with 200 µM oleic acid | inhibition, % at 12.5 µM | actives 0.66% (n = 230,000);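 active means pattern-corrected inhibition of lipid staining of at least 50% with the nuclear-stain viability signal not falling by more than 50%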;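 further: 0% = DMSO wells and 100% = triacsin C control wells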
The depositor's hits bear a star.

For Cc1ccc(O)c(C(=O)c2cc(C#N)c(=O)n(-c3c(C)n(C)n(-c4ccccc4)c3=O)c2)c1 the results were CRFR2-BP ag 48, SKN-1 inh -20, iPSC survival up -2, Cardio protect 10 and CRFBP-R2 block -17.
`O=C(NCCc1csc(-c2ccccc2)n1)c1c(F)cccc1F` gave CRFR2-BP ag -5, SKN-1 inh -14, iPSC survival up -2, Cardio protect -18, CRFBP-R2 block -14 and H9c2 TAG inh 8.
Screening Cc1ccc(N=Cc2sc(O)c3ccccc23)cc1 returned CRFR2-BP ag 59*, SKN-1 inh 10, iPSC survival up 0, Cardio protect 3, CRFBP-R2 block -88 and H9c2 TAG inh -17.
Screening CN(c1ccc(Cl)cc1)c1cc2c(c3c1ccn3C)C1CCC2O1 (stereo unspecified) returned SKN-1 inh 18, iPSC survival up -2 and Cardio protect -4.
For O=C(Nc1cc(Br)ccc1O)c1cc(-c2ccc3c(c2)OCO3)on1 the results were CRFR2-BP ag -2, SKN-1 inh 20, iPSC survival up 1, Cardio protect -9 and CRFBP-R2 block 70*.
For COc1ccc(-c2ccc(C(=O)Nc3ccc(C(C)C)cc3)c3occc23)c(C)c1 the results were SKN-1 inh 22, iPSC survival up -1, Cardio protect -11 and H9c2 TAG inh 12.
For CN1CCN(c2ccc(NC(=O)c3ccc(Oc4ccccc4)cc3)cc2)CC1 the results were CRFR2-BP ag 3, SKN-1 inh 37*, iPSC survival up 0, Cardio protect -13 and CRFBP-R2 block -29.
Cc1c(Nc2cc(Cl)c3nonc3c2[N+](=O)[O-])c(=O)n(-c2ccccc2)n1C was read as CRFR2-BP ag -8, SKN-1 inh 5, iPSC survival up 33*, Cardio protect -24, CRFBP-R2 block 43 and H9c2 TAG inh 102*.
Screening O=S(=O)(c1cccc2cnccc12)N1CCNCC1 returned CRFR2-BP ag 3, SKN-1 inh 2, iPSC survival up 27*, Cardio protect 7, CRFBP-R2 block -24 and H9c2 TAG inh 10.
`COc1cccc(CNC(=O)CN(c2ccc(C(C)C)cc2)S(=O)(=O)c2c(C)noc2C)c1` gave CRFR2-BP ag 2, SKN-1 inh 5, iPSC survival up 0, Cardio protect 3 and CRFBP-R2 block 110*.
Screening Cc1ccc(S(=O)(=O)c2nnn3c2nc(N2CCOCC2)c2ccccc23)cc1C returned CRFR2-BP ag 1, SKN-1 inh 8, iPSC survival up 0, Cardio protect 12 and CRFBP-R2 block 55*.
`CCOc1cccc(C2/C(=C(/O)c3ccc4c(c3)CC(C)O4)C(=O)C(=O)N2CCCn2ccnc2)c1` (stereo unspecified) gave CRFR2-BP ag -2, SKN-1 inh 12, iPSC survival up 0, Cardio protect 6 and CRFBP-R2 block 1.
`O=C(CCCSc1ccccc1)Nc1nc(-c2ccccn2)cs1` gave CRFR2-BP ag 8, SKN-1 inh -12, iPSC survival up 3, Cardio protect 64*, CRFBP-R2 block -16 and H9c2 TAG inh -1.
O=C(O)c1cc(NS(=O)(=O)c2ccc(N3CCCCC3)c([N+](=O)[O-])c2)cc(C(=O)O)c1 was read as CRFR2-BP ag -2, SKN-1 inh -1, iPSC survival up -1, Cardio protect 11, CRFBP-R2 block 0 and H9c2 TAG inh 1.
`COC(=O)c1ccc(Cn2c(C)c(C(=O)NCc3cccs3)sc2=O)o1` gave SKN-1 inh 3, iPSC survival up -2, Cardio protect 52* and H9c2 TAG inh 9.
For CCN(CC)c1ccc(/C=C(\C#N)C(N)=S)cc1 the results were CRFR2-BP ag 72*, SKN-1 inh 28, iPSC survival up 0, Cardio protect -13, CRFBP-R2 block -56 and H9c2 TAG inh -18.
`CCc1sc(N(C(=O)Cc2ccccc2)c2cccc(F)c2)nc1-c1ccc(C)cc1` gave CRFR2-BP ag 4, SKN-1 inh 44*, iPSC survival up 2, Cardio protect 2, CRFBP-R2 block -2 and H9c2 TAG inh -30.
